Assay results reported in the supplement of paper PMC10849652.
Of roughly 8,800 targets only a part is listed; those with a hit were picked by preference. About 0.5% of all pairs of compound and target were hits.

Legend:
Assay in all cases: log2 fold change, soluble protein after heating vs DMSO (PISA); higher = thermal stabilisation; K562 lysate, 10 uM; active = over 0.2 and 3.5 SD of the protein, either way, in both replicates (recomputed)
nilotinib = compound: Cc1cn(-c2cc(NC(=O)c3ccc(C)c(Nc4nccc(-c5cccnc5)n4)c3)cc(C(F)(F)F)c2)cn1 [nilotinib]
Procedure, shortened: (§1)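 Quantification was by TMTpro 16plex LC-MS/MS with equalised channel sums, applied to the supernatant after 21,000xg for 90 min. Samples were crude K562 extract at 1 mg/mL protein in PBS pH 7.4 with 1 mM MgCl2, treated with 10 μM compound for 30 min, heated for 3 min across 48°C-58°C, pooled and brought to 0.5% NP-40 at 4°C. Values are log-two fold changes in thermal stability relative to solvent controls, from duplicates.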

[1] = compound: Cc1nc(Nc2n[nH]c3c2CN(C(=O)N[C@H](CN(C)C)c2ccccc2)C3(C)C)c2sccc2n1
Procedure, shortened: as §1

dasatinib = compound: Cc1nc(Nc2ncc(C(=O)Nc3c(C)cccc3Cl)s2)cc(N2CCN(CCO)CC2)n1 [dasatinib]
Procedure, shortened: as §1

[2] = compound: Cc1ncc(-c2ccnc(Nc3ccc(S(C)(=O)=O)cc3)n2)n1C(C)C
Procedure, shortened: as §1

[3] = compound: Cn1cc(-c2ccc3c(c2)CCN3C(=O)Cc2cccc(C(F)(F)F)c2)c2c(N)ncnc21
Procedure, shortened: as §1

quisinostat = compound: Cn1cc(CNCC2CCN(c3ncc(C(=O)NO)cn3)CC2)c2ccccc21 [quisinostat]
Procedure, shortened: as §1

tipifarnib = compound: Cn1cncc1[C@@](N)(c1ccc(Cl)cc1)c1ccc2c(c1)c(-c1cccc(Cl)c1)cc(=O)n2C [tipifarnib]
Procedure, shortened: as §1

[4] = compound: NC(=O)Nc1cc(-c2cccc(F)c2)sc1C(=O)N[C@H]1CCCNC1
Procedure, shortened: as §1

[5] = compound: NC(=O)c1cnc(N[C@@H]2CCCC[C@@H]2N)nc1Nc1cccc(-n2nccn2)c1
Procedure, shortened: as §1

[6] = compound: NC1(c2ccc(-c3nc4ccn5c(=O)[nH]nc5c4cc3-c3ccccc3)cc2)CCC1
Procedure, shortened: as §1

Measured: log2 fold change

ECH1 (UniProt Q13011)
UniProt Q13011, sequence (Q13011 whole entry, looked up): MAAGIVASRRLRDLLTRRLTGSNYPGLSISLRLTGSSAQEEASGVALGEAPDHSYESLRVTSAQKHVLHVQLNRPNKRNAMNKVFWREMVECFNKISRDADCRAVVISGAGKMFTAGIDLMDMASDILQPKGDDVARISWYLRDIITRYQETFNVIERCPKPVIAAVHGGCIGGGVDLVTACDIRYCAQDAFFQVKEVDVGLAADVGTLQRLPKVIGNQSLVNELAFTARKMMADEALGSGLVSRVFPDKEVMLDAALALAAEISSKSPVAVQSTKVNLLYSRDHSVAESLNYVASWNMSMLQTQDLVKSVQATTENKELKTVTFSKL
inactive: nilotinib -0.008 | [1] -0.019 | dasatinib 0.195 | [2] -0.003 | [3] 0.02 | quisinostat -0.008 | tipifarnib 0.022 | [4] 0.001 | [5] -0.022 | [6] 0.193

FOXJ3 (UniProt Q9UPW0)
inactive: nilotinib 0.156 | [1] -0.053 | dasatinib -0.013 | [2] -0.008 | [3] -0.063 | quisinostat -0.055 | tipifarnib -0.017 | [4] 0.042 | [5] 0.017 | [6] -0.115

ERI1 (UniProt Q8IV48)
inactive: nilotinib 0.004 | [1] -0.008 | dasatinib -0.012 | [2] 0.035 | [3] 0.041 | quisinostat -0.019 | tipifarnib 0.043 | [4] 0.08 | [5] -0.019 | [6] 0.058

EIF2AK1 (UniProt Q9BQI3)
UniProt Q9BQI3, sequence (Q9BQI3 whole entry, looked up): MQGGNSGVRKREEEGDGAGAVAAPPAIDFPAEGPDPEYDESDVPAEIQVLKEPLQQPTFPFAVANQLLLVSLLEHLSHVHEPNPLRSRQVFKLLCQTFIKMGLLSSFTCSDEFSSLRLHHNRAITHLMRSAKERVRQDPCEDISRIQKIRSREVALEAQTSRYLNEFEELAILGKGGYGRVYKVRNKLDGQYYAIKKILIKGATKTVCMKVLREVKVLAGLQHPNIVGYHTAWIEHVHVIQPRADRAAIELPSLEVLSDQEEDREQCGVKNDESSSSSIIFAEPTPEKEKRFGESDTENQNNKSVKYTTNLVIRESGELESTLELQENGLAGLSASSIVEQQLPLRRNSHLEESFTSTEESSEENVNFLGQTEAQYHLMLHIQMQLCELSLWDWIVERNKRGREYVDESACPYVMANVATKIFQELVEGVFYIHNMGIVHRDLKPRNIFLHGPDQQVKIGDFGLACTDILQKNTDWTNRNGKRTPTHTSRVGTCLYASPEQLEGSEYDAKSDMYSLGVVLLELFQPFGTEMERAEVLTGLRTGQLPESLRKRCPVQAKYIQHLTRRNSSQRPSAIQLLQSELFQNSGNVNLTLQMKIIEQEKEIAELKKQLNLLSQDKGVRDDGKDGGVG
inactive: nilotinib -0.006 | [1] 0.211 | dasatinib -0.027 | [2] -0.154 | [3] 0.078 | quisinostat -0.077 | tipifarnib 0.007 | [4] -0.031 | [5] 0.062 | [6] 0.021

ESYT2 (UniProt H7BXI1)
inactive: nilotinib 0.016 | [1] -0.017 | dasatinib -0.01 | [2] 0.037 | [3] 0.02 | quisinostat 0.027 | tipifarnib 0.009 | [4] -0.015 | [5] -0.031 | [6] -0.051

FMNL2 isoform 3 (UniProt Q96PY5)
UniProt Q96PY5, sequence (Q96PY5 whole entry, looked up): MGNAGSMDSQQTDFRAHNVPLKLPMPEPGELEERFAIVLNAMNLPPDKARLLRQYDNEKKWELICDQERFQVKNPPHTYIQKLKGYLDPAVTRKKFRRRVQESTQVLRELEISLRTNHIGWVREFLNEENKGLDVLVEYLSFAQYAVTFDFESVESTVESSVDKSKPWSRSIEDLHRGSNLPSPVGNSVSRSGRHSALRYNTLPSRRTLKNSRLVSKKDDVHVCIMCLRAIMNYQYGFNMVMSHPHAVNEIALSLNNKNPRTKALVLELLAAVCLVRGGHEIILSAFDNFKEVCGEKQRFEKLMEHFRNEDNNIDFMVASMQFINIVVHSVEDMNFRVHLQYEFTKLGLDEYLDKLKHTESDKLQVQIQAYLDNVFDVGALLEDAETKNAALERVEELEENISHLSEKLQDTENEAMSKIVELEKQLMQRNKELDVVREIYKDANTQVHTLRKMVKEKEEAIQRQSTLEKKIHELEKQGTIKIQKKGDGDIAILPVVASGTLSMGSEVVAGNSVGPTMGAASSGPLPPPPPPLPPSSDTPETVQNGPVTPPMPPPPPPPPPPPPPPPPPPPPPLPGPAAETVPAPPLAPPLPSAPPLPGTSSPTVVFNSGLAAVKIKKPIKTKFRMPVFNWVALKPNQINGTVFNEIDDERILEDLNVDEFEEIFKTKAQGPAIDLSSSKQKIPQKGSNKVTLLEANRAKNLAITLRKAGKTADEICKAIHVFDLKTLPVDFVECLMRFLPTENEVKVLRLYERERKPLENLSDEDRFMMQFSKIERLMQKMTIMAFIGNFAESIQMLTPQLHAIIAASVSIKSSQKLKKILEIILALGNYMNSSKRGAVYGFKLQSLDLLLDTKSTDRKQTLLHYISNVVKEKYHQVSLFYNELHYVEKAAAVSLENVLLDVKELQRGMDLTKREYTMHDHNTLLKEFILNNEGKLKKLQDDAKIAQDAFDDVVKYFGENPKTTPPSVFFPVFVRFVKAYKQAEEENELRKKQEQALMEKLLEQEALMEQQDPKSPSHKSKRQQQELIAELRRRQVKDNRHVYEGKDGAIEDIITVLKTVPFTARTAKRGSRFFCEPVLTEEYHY
inactive: nilotinib -0.1 | [1] -0.087 | dasatinib 0.101 | [2] -0.018 | [3] -0.028 | quisinostat -0.1 | tipifarnib -0.012 | [4] -0.047 | [5] 0.002 | [6] -0.021

ENO1, A0A2R8YEM5
inactive: nilotinib -0.021 | [1] -0.017 | dasatinib -0.013 | [2] 0.002 | [3] -0.021 | quisinostat -0.005 | tipifarnib 0.053 | [4] -0.026 | [5] 0.002 | [6] -0.008

ECI2 (UniProt O75521)
UniProt O75521, sequence (O75521 whole entry, looked up): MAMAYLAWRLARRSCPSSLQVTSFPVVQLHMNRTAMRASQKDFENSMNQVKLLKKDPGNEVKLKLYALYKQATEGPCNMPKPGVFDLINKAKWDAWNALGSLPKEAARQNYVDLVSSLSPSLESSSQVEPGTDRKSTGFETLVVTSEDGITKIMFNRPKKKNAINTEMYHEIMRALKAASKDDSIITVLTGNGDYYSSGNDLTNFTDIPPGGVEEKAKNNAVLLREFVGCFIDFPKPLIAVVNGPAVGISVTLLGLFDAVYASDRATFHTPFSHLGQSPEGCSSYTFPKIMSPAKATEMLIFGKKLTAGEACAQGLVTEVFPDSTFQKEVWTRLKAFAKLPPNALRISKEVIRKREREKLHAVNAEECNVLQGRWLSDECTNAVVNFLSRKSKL
inactive: nilotinib 0.085 | [1] -0.013 | dasatinib 0.029 | [2] 0.017 | [3] -0.01 | quisinostat 0.023 | tipifarnib -0.071 | [4] -0.027 | [5] -0.019 | [6] -0.022

EDARADD (UniProt Q8WWZ3)
inactive: nilotinib 0.076 | [1] -0.036 | dasatinib -0.004 | [2] 0.008 | [3] 0.023 | quisinostat 0.07 | tipifarnib 0.065 | [4] -0.05 | [5] -0.032 | [6] 0.019

FARSA (UniProt Q9Y285)
inactive: nilotinib -0.006 | [1] 0.017 | dasatinib -0.03 | [2] -0.003 | [3] 0.001 | quisinostat -0.037 | tipifarnib 0.003 | [4] 0.009 | [5] -0.015 | [6] -0.056

ENY2 (UniProt Q9NPA8)
UniProt Q9NPA8, sequence (Q9NPA8 whole entry, looked up): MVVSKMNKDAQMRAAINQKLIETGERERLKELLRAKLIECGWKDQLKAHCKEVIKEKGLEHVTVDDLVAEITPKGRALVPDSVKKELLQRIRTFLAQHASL
inactive: nilotinib -0.054 | [1] -0.002 | dasatinib 0.045 | [2] 0.007 | [3] 0.033 | quisinostat -0.03 | tipifarnib 0.085 | [4] -0.03 | [5] -0.022 | [6] -0.007

EXOC5 (UniProt O00471)
inactive: nilotinib 0.008 | [1] -0.025 | dasatinib -0.063 | [2] -0.003 | [3] 0.047 | quisinostat -0.044 | tipifarnib 0.006 | [4] 0.014 | [5] 0.01 | [6] 0.002

FNBP1L (UniProt Q5T0N5)
inactive: nilotinib -0.076 | [1] 0.03 | dasatinib -0.131 | [2] 0.007 | [3] -0.051 | quisinostat -0.068 | tipifarnib -0.016 | [4] 0.018 | [5] -0.004 | [6] 0.025

DST (UniProt Q03001)
inactive: nilotinib -0.002 | [1] -0.035 | dasatinib -0.023 | [2] 0.045 | [3] -0.06 | quisinostat -0.118 | tipifarnib 0.069 | [4] 0.022 | [5] 0.027 | [6] -0.107

FBXO30 (UniProt Q8TB52)
inactive: nilotinib 0.015 | [1] -0.032 | dasatinib 0.012 | [2] 0.067 | [3] 0.02 | quisinostat 0.001 | tipifarnib 0.012 | [4] -0.008 | [5] -0.017 | [6] 0.005

GBA2 (UniProt Q9HCG7)
inactive: nilotinib -0.063 | [1] 0.114 | dasatinib 0.059 | [2] -0.079 | [3] 0.034 | quisinostat -0.101 | tipifarnib -0.213 | [4] 0.023 | [5] 0.058 | [6] -0.074

FARSB (UniProt Q9NSD9)
inactive: nilotinib -0.019 | [1] -0.005 | dasatinib -0.019 | [2] 0.006 | [3] 0.032 | quisinostat -0.001 | tipifarnib 0.02 | [4] 0.027 | [5] 0.002 | [6] -0.014

FAU (UniProt E9PR30)
inactive: nilotinib 0.006 | [1] 0.001 | dasatinib -0.018 | [2] 0.005 | [3] 0.052 | quisinostat 0.002 | tipifarnib 0.046 | [4] -0.055 | [5] 0 | [6] -0.058

FAM83A (UniProt Q86UY5)
inactive: nilotinib -0.007 | [1] -0.069 | dasatinib -0.028 | [2] -0.016 | [3] -0.033 | quisinostat -0.088 | tipifarnib -0.08 | [4] 0.034 | [5] 0.004 | [6] -0.019

ETFRF1 (UniProt Q6IPR1)
UniProt Q6IPR1, sequence (Q6IPR1 whole entry, looked up): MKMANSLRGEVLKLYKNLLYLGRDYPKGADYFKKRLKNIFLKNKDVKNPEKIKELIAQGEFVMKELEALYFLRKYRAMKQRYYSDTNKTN
inactive: nilotinib -0.038 | [1] 0.032 | dasatinib -0.01 | [2] -0.02 | [3] 0.062 | quisinostat 0.088 | tipifarnib 0.117 | [4] -0.028 | [5] 0.071 | [6] 0.046

FHOD1 (UniProt Q9Y613)
UniProt Q9Y613, sequence (Q9Y613 whole entry, looked up): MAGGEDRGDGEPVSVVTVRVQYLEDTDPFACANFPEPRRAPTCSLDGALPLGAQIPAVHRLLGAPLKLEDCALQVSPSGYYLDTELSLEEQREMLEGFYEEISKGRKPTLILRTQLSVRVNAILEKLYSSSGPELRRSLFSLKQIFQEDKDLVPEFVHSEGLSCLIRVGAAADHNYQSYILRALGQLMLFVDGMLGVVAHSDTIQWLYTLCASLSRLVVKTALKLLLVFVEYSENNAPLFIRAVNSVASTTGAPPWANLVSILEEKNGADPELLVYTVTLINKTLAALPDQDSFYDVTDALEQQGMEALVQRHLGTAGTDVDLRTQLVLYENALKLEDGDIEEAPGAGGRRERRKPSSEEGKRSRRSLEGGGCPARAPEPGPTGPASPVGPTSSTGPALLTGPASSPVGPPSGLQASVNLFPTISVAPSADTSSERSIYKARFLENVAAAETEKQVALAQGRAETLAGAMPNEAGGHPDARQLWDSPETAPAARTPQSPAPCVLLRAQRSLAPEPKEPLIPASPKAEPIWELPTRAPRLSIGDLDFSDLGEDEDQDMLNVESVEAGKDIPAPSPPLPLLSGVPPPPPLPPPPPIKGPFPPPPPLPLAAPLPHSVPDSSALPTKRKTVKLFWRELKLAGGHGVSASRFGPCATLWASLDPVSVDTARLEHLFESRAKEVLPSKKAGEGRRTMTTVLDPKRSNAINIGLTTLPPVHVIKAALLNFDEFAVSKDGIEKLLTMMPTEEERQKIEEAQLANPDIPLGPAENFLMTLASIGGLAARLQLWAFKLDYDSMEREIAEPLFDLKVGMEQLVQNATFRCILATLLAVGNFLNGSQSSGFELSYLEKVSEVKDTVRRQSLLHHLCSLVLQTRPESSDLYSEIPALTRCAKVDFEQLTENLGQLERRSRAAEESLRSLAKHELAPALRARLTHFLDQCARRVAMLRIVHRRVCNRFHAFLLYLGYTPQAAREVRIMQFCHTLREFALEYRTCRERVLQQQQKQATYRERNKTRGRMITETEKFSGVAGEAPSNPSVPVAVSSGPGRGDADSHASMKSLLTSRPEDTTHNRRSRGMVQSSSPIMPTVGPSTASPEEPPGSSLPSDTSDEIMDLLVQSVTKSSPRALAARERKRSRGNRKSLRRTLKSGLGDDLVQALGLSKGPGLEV
inactive: nilotinib 0.005 | [1] 0.017 | dasatinib -0.05 | [2] -0.007 | [3] 0.002 | quisinostat 0.017 | tipifarnib -0.017 | [4] 0.039 | [5] 0.014 | [6] 0.023

DUS2 (UniProt Q9NX74)
inactive: nilotinib 0.021 | [1] -0.035 | dasatinib 0.037 | [2] 0.011 | [3] -0.024 | quisinostat 0.088 | tipifarnib -0.019 | [4] 0 | [5] 0.014 | [6] -0.045

GGA2 (UniProt Q9UJY4)
UniProt Q9UJY4, sequence (Q9UJY4 whole entry, looked up): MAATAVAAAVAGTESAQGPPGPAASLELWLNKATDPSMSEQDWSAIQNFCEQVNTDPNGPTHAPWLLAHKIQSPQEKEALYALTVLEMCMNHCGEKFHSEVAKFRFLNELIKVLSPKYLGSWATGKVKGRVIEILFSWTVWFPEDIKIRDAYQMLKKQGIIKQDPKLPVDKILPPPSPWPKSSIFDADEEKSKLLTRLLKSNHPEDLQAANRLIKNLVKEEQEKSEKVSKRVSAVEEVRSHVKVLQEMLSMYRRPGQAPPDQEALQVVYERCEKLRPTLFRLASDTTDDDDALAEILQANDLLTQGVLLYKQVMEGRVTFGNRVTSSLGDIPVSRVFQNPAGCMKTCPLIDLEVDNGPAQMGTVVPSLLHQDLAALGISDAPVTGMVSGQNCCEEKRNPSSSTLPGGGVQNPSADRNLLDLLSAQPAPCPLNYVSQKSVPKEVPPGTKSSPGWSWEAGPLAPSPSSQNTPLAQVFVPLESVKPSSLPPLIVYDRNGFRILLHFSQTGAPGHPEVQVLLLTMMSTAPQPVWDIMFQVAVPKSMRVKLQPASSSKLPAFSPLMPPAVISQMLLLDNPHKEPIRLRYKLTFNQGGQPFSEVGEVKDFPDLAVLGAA
inactive: nilotinib -0.028 | [1] -0.047 | dasatinib -0.043 | [2] 0 | [3] 0.032 | quisinostat -0.022 | tipifarnib -0.003 | [4] 0.066 | [5] 0.043 | [6] 0.001

FANCI (UniProt Q9NVI1)
inactive: nilotinib -0.022 | [1] -0.011 | dasatinib -0.069 | [2] 0.028 | [3] 0.049 | quisinostat -0.065 | tipifarnib 0.01 | [4] 0.061 | [5] 0.027 | [6] -0.027

ENGASE (UniProt Q8NFI3)
inactive: nilotinib 0.02 | [1] -0.083 | dasatinib 0.029 | [2] -0.034 | [3] 0.028 | quisinostat 0.009 | tipifarnib 0.043 | [4] -0.04 | [5] 0.011 | [6] -0.025

ENSA isoform 3 (UniProt O43768)
UniProt O43768, sequence (O43768 whole entry, looked up): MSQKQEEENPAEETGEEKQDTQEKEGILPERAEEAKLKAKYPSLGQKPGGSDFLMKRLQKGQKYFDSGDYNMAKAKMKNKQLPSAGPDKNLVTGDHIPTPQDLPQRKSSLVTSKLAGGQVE
inactive: nilotinib -0.022 | [1] -0.011 | dasatinib 0.07 | [2] 0.013 | [3] -0.002 | quisinostat 0.051 | tipifarnib -0.002 | [4] -0.025 | [5] -0.029 | [6] 0.021

ELAVL1 isoform 2 (UniProt Q15717)
inactive: nilotinib -0.035 | [1] -0.014 | dasatinib -0.029 | [2] -0.009 | [3] 0.037 | quisinostat -0.079 | tipifarnib 0.003 | [4] 0.034 | [5] 0.008 | [6] 0.03

ESPL1 (UniProt Q14674)
inactive: nilotinib -0.013 | [1] 0.006 | dasatinib 0.044 | [2] 0.054 | [3] 0.02 | quisinostat 0.066 | tipifarnib -0.024 | [4] 0.021 | [5] -0.014 | [6] -0.055

FXR2 (UniProt P51116)
inactive: nilotinib -0.066 | [1] 0.032 | dasatinib -0.027 | [2] 0.003 | [3] 0.074 | quisinostat 0.025 | tipifarnib 0.015 | [4] -0.034 | [5] -0.012 | [6] -0.003

GABPB1 (UniProt Q06547)
UniProt Q06547, sequence (Q06547 whole entry, looked up): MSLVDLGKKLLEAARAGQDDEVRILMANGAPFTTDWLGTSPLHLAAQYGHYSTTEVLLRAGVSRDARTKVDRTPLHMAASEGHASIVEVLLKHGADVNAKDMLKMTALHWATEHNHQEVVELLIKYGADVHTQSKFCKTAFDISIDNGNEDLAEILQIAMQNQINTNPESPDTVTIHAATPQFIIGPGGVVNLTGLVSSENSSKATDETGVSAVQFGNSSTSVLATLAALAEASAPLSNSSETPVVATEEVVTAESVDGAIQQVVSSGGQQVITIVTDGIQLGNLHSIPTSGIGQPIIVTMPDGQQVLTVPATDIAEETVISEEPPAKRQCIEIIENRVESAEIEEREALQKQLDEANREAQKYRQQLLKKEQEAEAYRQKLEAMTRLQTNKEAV
inactive: nilotinib -0.008 | [1] 0.012 | dasatinib -0.051 | [2] -0.023 | [3] 0.05 | quisinostat -0.036 | tipifarnib 0.007 | [4] 0.031 | [5] 0.05 | [6] 0.033

FAM114A2 (UniProt Q9NRY5)
inactive: nilotinib 0.152 | [1] 0.053 | dasatinib -0.028 | [2] 0.031 | [3] 0.002 | quisinostat 0.02 | tipifarnib -0.231 | [4] 0 | [5] 0.009 | [6] -0.071
